Experimental data taken from PubChem BioAssay AID588331 (National Center for Advancing Translational Sciences (NCATS), 2011).
Results filed as inconclusive are left out. Activity calls are given as the source filed them. Calls follow the shape of the dose curve; as a rule, active = well fitted inhibition curve with a large enough effect; inconclusive = small, poorly fitted or top-dose-only effect; inactive = flat fitted curve, though single readings scatter.

Each compound was assayed on Trypanosoma brucei 6-phosphofructokinase (PFK) (assay: Confirmatory Assay to Find Inhibitors of T. brucei phosphofructokinase: High F6P). Conditions: Kinase-Glo luminescence; series mostly up to 57.5 µM; activity change, negative = inhibition: at the top concentration.
Text: Various species of the protozoan family Trypanosomatidae are responsible for a range of serious human diseases in tropical and subtropical areas of the world. […] Many of the disorders caused by trypanosomatids are fatal if left untreated, but most currently used drugs are inefficient and toxic. […] Oxidative metabolism involving the mitochondrial tricarboxylic acid cycle and oxidative phosphorylation are repressed in these parasites, and recent RNA interference (RNAi) experiments have shown that even partial depletion of certain individual glycolytic enzymes can lead to the death of cultured parasites. One such glycolytic enzyme, phosphofructokinase (PFK), catalyzes the formation of fructose-1,6-bisphosphate (F1,6BP) and ADP from fructose-6-phosphate (F6P) and ATP, and in many metabolic circumstances makes an important contribution to the control of flux through the glycolytic pathway. As a specific glycolytic target, PFK is particularly attractive as it catalyzes the first irreversible step in glycolysis, and structural and kinetic studies have shown very substantial and essential differences from corresponding host enzymes, allowing for the discovery of parasite-selective inhibitors. A luminescent secondary assay was also performed that used luciferase-based nucleotide detection (ADP-Glo, Promega) similar to the qHTS, but that alternatively used saturating concentrations (10x Km concentrations) of ATP or F6P to determine if inhibitor potencies were shifted due to particular substrate competition. […] NIH Molecular Libraries Probe Production Network [MLPCN] NIH Chemical Genomics Center [NCGC] Grant: 1 R03 MH092153-01 PI Name: Malcolm Walkinshaw, University of Edinburgh
Substrate buffer was dispensed into white, solid 1536-well plates at 3 uL/well in 0.1M triethanolamine (TEA) buffer, pH 8.0, containing final concentrations of 5 mM MgCl2 and 0.01% Tween20. Standard substrate buffer contained 0.5 mM fructose-6-phosphate (F6P) and 0.1 mM ATP, high ATP substrate buffer contained 0.5 mM fructose-6-phosphate (F6P) and 1mM ATP, high F6P substrate buffer contained 5mM fructose-6-phosphate (F6P) and 0.1 mM ATP, and high ATP/F6P buffer contained 5 mM fructose-6-phosphate (F6P) and 1 mM ATP. Then, 23 nl of compounds or DMSO were delivered to each well using a pin tool. One uL of T. brucei PFK (0.1 M TEA, 0.01% Tween20, 0.1% bovine serum albumin (BSA) and 1.25 nM PFK, final concentrations) was then dispensed, and plates were incubated at room temperature for 45 min. The luminescent detection reagent, Kinase-Glo Plus (Promega), was then added at 2ul/well and incubated for ten minutes at room temperature. The plates were measured on a ViewLux plate reader for luminescent signal using a clear filter with a one second exposure. The %Activity was determined from the corrected luminescence values. 1x (1.25nM) and 0x PFK enzyme controls (untreated) were included to normalize %Activity of identified inhibitors; 0x enzyme values corresponded to 100%Activity (full inhibition), while 1x PFK enzyme values were used to normalize 0% Activity (no inhibition).
In the case of `Cc1cc(NS(=O)(=O)c2ccc(NC(=O)Cc3ccc(Cl)c(C(F)(F)F)c3)cc2)no1`, the Potency was 5.8 µM (active).
`Cc1cc(NS(=O)(=O)c2ccc(NC(=O)Cc3ccc(Cl)c(Cl)c3)cc2)on1` was tested, and the Potency was 3.26 µM (active).
`COc1ccc(CC(=O)Nc2ccc(S(=O)(=O)Nc3cc(C)on3)cc2)cc1OC` was tested, and the “activity change, negative = inhibition” value was 4.52% (inactive).
For `O=C(Cc1ccc(Cl)c(Cl)c1)Nc1ccc(S(=O)(=O)Nc2ccon2)cc1`, the Potency was 2.06 µM (active).
For `Cc1cc(N(C)S(=O)(=O)c2ccc(NC(=O)Cc3ccc(Cl)c(Cl)c3)cc2)no1`, the Potency was 16.3 µM (active).
In the case of `Cc1cc(NS(=O)(=O)Cc2ccc(NC(=O)Cc3ccc(Cl)c(Cl)c3)cc2)no1`, the Potency was 16.3 µM (active).
In the case of `O=C(Cc1ccc(Cl)c(Cl)c1)Nc1ccc(S(=O)(=O)Nc2ccc(C(=O)O)cc2)cc1`, the Potency was 4.11 µM (active).
With `Cc1cc(NS(=O)(=O)c2ccc(NC(=O)Cc3ccc(Cl)c(F)c3)cc2)no1` the Potency was 8.19 µM (active).
`Cc1cc(NS(=O)(=O)c2ccc(NC(=O)c3ccc(Cl)c(Cl)c3)cc2)no1` was tested, and the “activity change, negative = inhibition” value was -3.99% (inactive).
With `O=C(Cc1ccc(Cl)c(Cl)c1)Nc1ccc(S(=O)(=O)Nc2ccn[nH]2)cc1` the Potency was 5.8 µM (active).
For `Cc1cc(NC(=O)c2ccc(NC(=O)Cc3ccc(Cl)c(Cl)c3)cc2)no1`, the “activity change, negative = inhibition” value was 3.41% (inactive).
In the case of `O=C(Cc1ccc(Cl)c(Cl)c1)Nc1ccc(S(=O)(=O)Nc2cccc(O)c2)cc1`, the Potency was 14.6 µM (active).
In the case of `Cc1cc(NS(=O)(=O)CCNC(=O)Cc2ccc(Cl)c(Cl)c2)no1`, the “activity change, negative = inhibition” value was 4.19% (inactive).
With `O=C(Cc1ccc(Cl)c(Cl)c1)Nc1ccc(S(=O)(=O)O)cc1` the Potency was 5.17 µM (active).
With `Cc1cc(NS(=O)(=O)c2ccc(NC(=O)C(C)(C)c3ccc(Cl)c(Cl)c3)cc2)no1` the “activity change, negative = inhibition” value was -0.0491% (inactive).
With `Cc1cc(N[S+](=O)([O-])c2ccc3cc(NC(=O)Cc4ccc(Cl)c(Cl)c4)ccc3c2)no1` the Potency was 36.6 µM (active).
In the case of `Cc1cc(NS(=O)(=O)c2ccc(NC(=O)Cc3ccc(Cl)cc3)cc2)no1`, the Potency was 20.6 µM (active).
In the case of `Cc1cc(NC(=O)c2csc(NC(=O)Cc3ccc(Cl)c(Cl)c3)n2)no1`, the “activity change, negative = inhibition” value was 2.82% (inactive).
`COc1ccc(CC(=O)Nc2ccc(S(=O)(=O)Nc3cc(C)on3)cc2)cc1C` was tested, and the “activity change, negative = inhibition” value was 1.36% (inactive).
For `Cc1cc(NS(=O)(=O)c2ccc(NC(=O)Cc3ccc(C)c(C)c3)cc2)no1`, the “activity change, negative = inhibition” value was -3.32% (inactive).
For `O=C(Cc1ccc(Cl)c(Cl)c1)Nc1ccc(S(=O)(=O)Nc2cccc(C(=O)O)c2)cc1`, the Potency was 4.61 µM (active).
`Cc1cc(NS(=O)(=O)c2ccc(C(=O)NCc3ccc(Cl)c(Cl)c3)cc2)no1` was tested, and the Potency was 25.9 µM (active).
In the case of `Cc1cc(NS(=O)(=O)c2ccc(N(C)C(=O)Cc3ccc(Cl)c(Cl)c3)cc2)no1`, the Potency was 10.3 µM (active).
For `Cc1cc(NS(=O)(=O)c2ccc(NS(=O)(=O)Cc3ccc(Cl)c(Cl)c3)cc2)no1`, the “activity change, negative = inhibition” value was 7.09% (inactive).
For `Cc1cc(N[S+](=O)([O-])c2ccc(NC(=O)Cc3ccc(Cl)nc3)cc2)no1`, the “activity change, negative = inhibition” value was -2.67% (inactive).
With `CCOC(=O)c1cccc(NS(=O)(=O)c2ccc(NC(=O)Cc3ccc(Cl)c(Cl)c3)cc2)c1` the “activity change, negative = inhibition” value was 6.32% (inactive).
For `Cc1cc(NS(=O)(=O)c2ccc(NC(=O)Cc3ccccc3)cc2)no1`, the “activity change, negative = inhibition” value was -9.12% (inactive).
`O=C(Cc1ccc(Cl)c(Cl)c1)Nc1ccc(S(=O)(=O)Nc2cncnc2)cc1` was tested, and the Potency was 9.19 µM (active).
`Cc1cc(NS(=O)(=O)c2ccc(NC(=O)Cc3ccc(Cl)c(Cl)c3)cc2)n(C)n1` was tested, and the Potency was 13 µM (active).
For `Cc1cc(NS(=O)(=O)c2ccc(NC(=O)Cc3ccc(Cl)c(Cl)c3)cc2)no1`, the Potency was 3.66 µM (active).
In the case of `Cc1cc(NS(=O)(=O)C2CCN(C(=O)Cc3ccc(Cl)c(Cl)c3)CC2)no1`, the “activity change, negative = inhibition” value was -0.566% (inactive).
